Reference: PubChem BioAssay
The other results are listed elsewhere or left out. The source made the active and inactive calls. Unless noted, no stated cut-off is given here; in the data, active means inhibition above about 25%; inactive means the rest.

Tests used:
[1] = target: Nuclear receptor coactivator 3 (Homo sapiens) (UniProt Q9Y6Q9); experiment: NCOA3 GAL4-fusion reporter inhibition – cell-based, luminescence, quadruplicate, confirmation (AID 588792;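 active means mean inhibition over 43.08%, the solvent-only control mean plus 3 SD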;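 further: 0% = DMSO treated cells and 100% = gossypol at 36 µM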); settings: HEK293 GAL4-SRC3 luciferase reporter, at 3.6 µM, active compounds read high
Nuclear receptor coactivator 3 (Homo sapiens), sequence (Q9Y6Q9 whole entry, looked up, the tested form may be a part): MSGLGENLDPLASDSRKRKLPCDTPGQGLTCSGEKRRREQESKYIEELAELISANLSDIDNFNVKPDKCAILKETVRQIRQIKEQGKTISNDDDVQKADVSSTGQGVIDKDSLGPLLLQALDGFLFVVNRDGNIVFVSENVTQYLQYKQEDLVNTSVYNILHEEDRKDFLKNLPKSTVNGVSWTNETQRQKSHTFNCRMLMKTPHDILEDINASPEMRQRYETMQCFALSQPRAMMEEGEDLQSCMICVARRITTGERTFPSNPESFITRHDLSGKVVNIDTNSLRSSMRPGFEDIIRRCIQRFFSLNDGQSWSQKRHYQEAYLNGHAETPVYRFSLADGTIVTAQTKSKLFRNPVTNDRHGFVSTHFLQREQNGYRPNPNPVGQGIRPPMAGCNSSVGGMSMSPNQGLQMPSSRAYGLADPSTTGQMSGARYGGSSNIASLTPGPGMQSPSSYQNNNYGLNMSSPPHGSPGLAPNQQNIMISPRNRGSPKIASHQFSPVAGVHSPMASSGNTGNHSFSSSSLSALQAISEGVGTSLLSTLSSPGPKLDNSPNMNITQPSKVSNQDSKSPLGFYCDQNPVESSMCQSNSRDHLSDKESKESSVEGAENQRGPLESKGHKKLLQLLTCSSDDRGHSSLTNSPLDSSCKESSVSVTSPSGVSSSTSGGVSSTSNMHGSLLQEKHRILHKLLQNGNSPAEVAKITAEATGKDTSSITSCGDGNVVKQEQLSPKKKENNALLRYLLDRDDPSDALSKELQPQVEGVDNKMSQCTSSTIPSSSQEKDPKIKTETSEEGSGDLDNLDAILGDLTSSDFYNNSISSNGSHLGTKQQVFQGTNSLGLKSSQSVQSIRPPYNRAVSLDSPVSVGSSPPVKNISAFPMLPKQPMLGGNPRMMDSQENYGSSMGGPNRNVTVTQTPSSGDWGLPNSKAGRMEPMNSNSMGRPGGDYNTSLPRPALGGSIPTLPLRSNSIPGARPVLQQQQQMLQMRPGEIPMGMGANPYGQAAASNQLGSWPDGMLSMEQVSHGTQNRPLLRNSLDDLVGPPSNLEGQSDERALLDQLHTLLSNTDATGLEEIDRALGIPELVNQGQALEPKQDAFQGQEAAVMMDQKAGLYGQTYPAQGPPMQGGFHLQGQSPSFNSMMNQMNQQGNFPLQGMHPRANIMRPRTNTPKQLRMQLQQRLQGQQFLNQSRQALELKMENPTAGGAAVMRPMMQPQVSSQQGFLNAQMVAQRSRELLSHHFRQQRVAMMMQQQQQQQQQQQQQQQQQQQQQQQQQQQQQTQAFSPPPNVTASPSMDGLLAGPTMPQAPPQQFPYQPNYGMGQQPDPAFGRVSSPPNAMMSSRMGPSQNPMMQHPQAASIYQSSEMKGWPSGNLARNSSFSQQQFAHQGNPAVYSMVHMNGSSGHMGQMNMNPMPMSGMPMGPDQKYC

[2] = system: transactivating tegument protein VP16 (Human herpesvirus 1), Gal4-VP16 luciferase reporter; experiment: repression of VP16-driven luciferase reporter – cell-based, luminescence, high throughput, counter-screen for SRC3 inhibitor project (AID 588794; in the data active means inhibition above about 30%); settings: mammalian cells, at 3.6 µM, active compounds read high
[3] = repression of VP16-driven luciferase reporter – cell-based, luminescence, high throughput, counter-screen for SRC1 inhibitor project (AID 588824); settings: cell-based VP16 transactivation luciferase luminescence; at 3.6 µM; active compounds read high
[4] = system: transactivating tegument protein VP16 (Human herpesvirus 1); experiment: compounds suppressing VP16-driven luciferase signal – cell-based, luminescence, single concentration, counter-screen for SRC2 inhibitor project (AID 652007; in the data active means inhibition above about 36%); settings: cell-based VP16 transactivation luciferase reporter, at 8.9 µM, active compounds read high
[5] = target: Nuclear receptor coactivator 2 (Homo sapiens) (UniProt Q15596); experiment: inhibition of GAL4-SRC2 driven luciferase expression – cell-based, luminescence, HEK293, triplicate, confirmation (AID 652008;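 active means mean inhibition above 46.5%, the solvent-only control mean plus 3 SD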;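 further: 0% = DMSO-treated cells and 100% = Gossypol at 36 µM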); settings: HEK293 GAL4-SRC2 luciferase reporter, at 8.9 µM, active compounds read high
[6] = target: Nuclear receptor coactivator 1 (Homo sapiens) (UniProt Q15788); experiment: NCOA1 GAL4-fusion reporter inhibition – cell-based, luminescence, quadruplicate, confirmation (AID 588820;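 active means mean inhibition above 46.68%, the untreated control wells mean plus 3 SD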;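 further: 0% = DMSO wells and 100% = gossypol 36 µM treated wells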); settings: HEK293 GAL4-SRC1 luciferase reporter, at 3.6 µM, active compounds read high
Nuclear receptor coactivator 1 (Homo sapiens), sequence (Q15788 whole entry, looked up, the tested form may be a part): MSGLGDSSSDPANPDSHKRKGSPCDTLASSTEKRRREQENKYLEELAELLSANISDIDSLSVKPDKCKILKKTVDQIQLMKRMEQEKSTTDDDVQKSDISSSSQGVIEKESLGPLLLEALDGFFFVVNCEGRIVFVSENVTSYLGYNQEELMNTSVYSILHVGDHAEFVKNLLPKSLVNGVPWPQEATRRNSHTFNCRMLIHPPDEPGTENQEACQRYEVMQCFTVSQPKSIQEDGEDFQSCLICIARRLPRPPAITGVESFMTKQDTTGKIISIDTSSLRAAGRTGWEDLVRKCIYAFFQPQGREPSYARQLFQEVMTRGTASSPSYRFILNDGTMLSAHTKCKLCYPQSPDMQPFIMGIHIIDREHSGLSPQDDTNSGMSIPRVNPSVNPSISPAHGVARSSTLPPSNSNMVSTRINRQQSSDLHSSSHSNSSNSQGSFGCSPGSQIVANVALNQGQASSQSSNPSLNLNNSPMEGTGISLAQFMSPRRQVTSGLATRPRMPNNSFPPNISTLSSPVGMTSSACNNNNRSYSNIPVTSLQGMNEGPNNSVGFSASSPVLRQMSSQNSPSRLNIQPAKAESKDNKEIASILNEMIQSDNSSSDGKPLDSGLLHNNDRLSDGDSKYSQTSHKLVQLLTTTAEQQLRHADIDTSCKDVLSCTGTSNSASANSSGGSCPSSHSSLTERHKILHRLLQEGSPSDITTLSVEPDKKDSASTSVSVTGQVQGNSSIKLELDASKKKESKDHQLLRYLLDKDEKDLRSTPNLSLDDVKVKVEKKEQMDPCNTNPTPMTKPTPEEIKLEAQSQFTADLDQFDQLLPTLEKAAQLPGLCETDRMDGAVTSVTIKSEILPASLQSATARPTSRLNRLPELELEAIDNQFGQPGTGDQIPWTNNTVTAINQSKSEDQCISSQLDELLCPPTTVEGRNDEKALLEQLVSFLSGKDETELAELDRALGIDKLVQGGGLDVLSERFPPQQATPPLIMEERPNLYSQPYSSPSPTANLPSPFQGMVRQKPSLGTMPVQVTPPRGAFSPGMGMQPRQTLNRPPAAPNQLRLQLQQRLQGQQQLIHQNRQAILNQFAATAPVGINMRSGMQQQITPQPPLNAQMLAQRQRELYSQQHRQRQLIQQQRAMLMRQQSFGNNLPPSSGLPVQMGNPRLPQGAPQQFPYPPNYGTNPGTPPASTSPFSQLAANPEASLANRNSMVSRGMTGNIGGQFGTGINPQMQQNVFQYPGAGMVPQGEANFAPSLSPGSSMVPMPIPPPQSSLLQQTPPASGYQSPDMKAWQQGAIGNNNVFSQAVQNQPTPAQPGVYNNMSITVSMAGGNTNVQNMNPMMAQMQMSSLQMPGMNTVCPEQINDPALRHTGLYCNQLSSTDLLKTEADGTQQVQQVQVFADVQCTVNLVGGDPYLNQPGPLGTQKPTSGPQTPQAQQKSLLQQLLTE

[7] = StAR promoter reporter inhibitors, counter-screen for LRH-1 inverse agonist project, cell-based, luminescence, high throughput (AID 651611; in the data active means inhibition above about 28%); settings: StAR promoter luciferase reporter counterscreen, at 3.6 µM, active compounds read high
[8] = target: Nuclear receptor subfamily 5 group A member 2 (Homo sapiens) (UniProt O00482); experiment: NR5A2 activity suppression in reporter cells – cell-based, luminescence, confirmation (AID 651613; in the data active means inhibition above about 42%;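 further: HEK293T cells co-transfected with LRH-1 and StAR promoter luciferase reporter; 0% = vehicle wells and 100% = parental cells lacking receptor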); settings: cell-based LRH-1 luciferase reporter, inverse agonism; at 3.6 µM; active compounds read high
Nuclear receptor subfamily 5 group A member 2 (Homo sapiens), sequence (O00482 whole entry, looked up): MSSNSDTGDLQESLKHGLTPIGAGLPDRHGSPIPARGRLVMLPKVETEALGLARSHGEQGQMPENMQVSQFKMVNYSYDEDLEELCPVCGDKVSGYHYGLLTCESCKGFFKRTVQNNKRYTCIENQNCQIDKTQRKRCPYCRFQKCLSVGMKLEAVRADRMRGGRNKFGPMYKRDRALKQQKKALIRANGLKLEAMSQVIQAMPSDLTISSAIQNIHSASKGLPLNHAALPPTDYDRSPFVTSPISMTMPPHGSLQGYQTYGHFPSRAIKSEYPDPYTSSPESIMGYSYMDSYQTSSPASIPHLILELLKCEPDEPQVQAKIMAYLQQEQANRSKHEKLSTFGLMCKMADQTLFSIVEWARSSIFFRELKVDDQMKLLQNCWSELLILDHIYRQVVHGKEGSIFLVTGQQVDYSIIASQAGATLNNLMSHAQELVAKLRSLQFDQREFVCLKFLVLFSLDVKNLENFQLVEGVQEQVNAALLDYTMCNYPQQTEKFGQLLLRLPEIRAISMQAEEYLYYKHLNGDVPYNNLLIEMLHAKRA

[9] = target: Steroidogenic factor 1 (Homo sapiens) (UniProt Q13285); experiment: inverse agonism at SF1 nuclear receptor – cell-based, luminescence, high throughput, counter-screen for LRH-1 inverse agonist project (AID 651614; in the data active means inhibition above about 44%;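 further: cells cotransfected with StAR promoter reporter and SF1 expression vector; 0% = vehicle on cells with receptor and 100% = vehicle on cells lacking receptor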); settings: cell-based SF1 luciferase reporter, at 3.6 µM, active compounds read high
Steroidogenic factor 1 (Homo sapiens), sequence (Q13285 whole entry, looked up, the tested form may be a part): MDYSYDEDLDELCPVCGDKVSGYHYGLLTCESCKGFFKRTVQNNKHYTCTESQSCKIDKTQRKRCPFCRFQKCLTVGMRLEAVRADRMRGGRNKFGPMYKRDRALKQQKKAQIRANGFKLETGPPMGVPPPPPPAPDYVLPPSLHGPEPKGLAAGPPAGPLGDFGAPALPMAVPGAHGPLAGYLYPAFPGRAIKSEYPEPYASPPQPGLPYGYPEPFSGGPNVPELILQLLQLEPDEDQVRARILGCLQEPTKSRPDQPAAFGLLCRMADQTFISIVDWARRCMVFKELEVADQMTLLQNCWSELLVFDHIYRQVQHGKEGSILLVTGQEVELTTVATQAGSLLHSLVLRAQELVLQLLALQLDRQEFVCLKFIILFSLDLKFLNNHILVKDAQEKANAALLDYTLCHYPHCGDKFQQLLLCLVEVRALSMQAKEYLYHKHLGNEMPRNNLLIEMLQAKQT

[10] = compounds suppressing VP16-driven luciferase signal – cell-based, luminescence, high throughput, counter-screen for LRH-1 inverse agonist project (AID 651615; in the data active means inhibition above about 33%); settings: Gal4-VP16 luciferase reporter cells, at 3.6 µM, active compounds read high
[11] = VP16-driven transactivation reporter suppression – cell-based, luminescence, HEK293, counter-screen for COUP-TFII antagonist project (AID 687007; in the data active means inhibition above about 13%); settings: HEK293 Gal4-VP16 luciferase reporter, at 8.5 µM, active compounds read high
[12] = target: COUP transcription factor 2 (Homo sapiens) (UniProt P24468); experiment: retest of COUP-TFII reporter suppressors – cell-based, luciferase reporter, HEK293, triplicate, confirmation (AID 687008;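 active means mean inhibition over three repeats above a set limit taken from the earlier primary screen, cut at about 38% in these data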;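 further: 100% = cells given the luciferase reporter alone without the COUP-TF2 vector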); settings: HEK293 NGFI-A luciferase reporter, luminescence; at 8.5 µM; active compounds read high
COUP transcription factor 2 (Homo sapiens), sequence (P24468 whole entry, looked up): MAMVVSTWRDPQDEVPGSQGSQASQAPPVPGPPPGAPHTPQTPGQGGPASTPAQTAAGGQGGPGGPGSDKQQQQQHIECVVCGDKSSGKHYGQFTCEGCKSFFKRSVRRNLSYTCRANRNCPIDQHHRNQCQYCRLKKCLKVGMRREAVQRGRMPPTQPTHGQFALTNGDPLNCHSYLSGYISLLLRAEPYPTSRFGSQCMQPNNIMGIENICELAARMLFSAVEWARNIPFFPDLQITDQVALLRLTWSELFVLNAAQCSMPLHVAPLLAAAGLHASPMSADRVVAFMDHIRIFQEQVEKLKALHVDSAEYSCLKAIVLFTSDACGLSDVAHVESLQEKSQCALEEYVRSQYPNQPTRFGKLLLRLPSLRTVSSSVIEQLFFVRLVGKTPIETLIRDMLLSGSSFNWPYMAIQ

Measured: inhibition

C=C1C(=O)O[C@@H]2C[C@@H](C)[C@@H]3C=CC(=O)[C@@]3(C)[C@@H](O)[C@H]12
active: [2] 92.5% | [3] 91.7% | [4] 96% | [5] 93.7%
inactive: [1] 42.1%

O=C1NC2C(O)C(O)C(O)C(O)C2c2cc3c(c(O)c21)OCO3 (stereo not drawn)
active: [1] 97.3% | [2] 96% | [6] 93.4% | [3] 95% | [7] 96.4% | [8] 109% | [9] 97.7% | [10] 98.6% | [4] 79.7% | [5] 75.7%

O=C1NC2C(=CC(O)C(O)C2O)c2cc3c(c(O)c21)OCO3 (stereo not drawn)
active: [1] 97.4% | [2] 96.1% | [6] 94.7% | [3] 94.7% | [7] 95.7% | [8] 109% | [9] 98% | [10] 96% | [4] 79.3% | [5] 75.6%

C[C@]12CC[C@H]3[C@@H](CC[C@]4(O)C[C@@H](O)CC[C@]34C=O)[C@@]1(O)CC[C@@H]2C1=CC(=O)OC1
active: [1] 92.8% | [2] 81.1% | [6] 46.8% | [3] 79.7% | [8] 110% | [9] 98.7%

COc1ccc2c(c1)[nH]c1c(C)nccc12
active: [1] 79% | [2] 48.6% | [6] 63.4% | [3] 51.4%
inactive: [4] 9.1% | [5] 42.9%

CCOc1ccc(-c2cc(C)[n+](CCN(CC)CC)c(-c3ccc(OCC)cc3)c2)cc1
active: [1] 68.1% | [2] 80.8% | [6] 67.7% | [3] 81.7% | [7] 73.6% | [8] 105% | [9] 93.8% | [10] 90% | [11] 19.5% | [12] 62%

C[C@H]1C[C@@H](C)C(=O)[C@@H]([C@H](O)CC2CC(=O)NC(=O)C2)C1
active: [1] 96.7% | [2] 92.3% | [6] 82.3% | [3] 91.3% | [8] 110% | [9] 97.9% | [4] 63.2% | [5] 62.9%

C=C1C(=O)OC2CC(C)C3C=CC(=O)C3(C)C(O)C12 (stereo not drawn)
inactive: [1] 38%
active: [2] 90.7% | [3] 90.6% | [7] 62.5% | [8] 88.6% | [9] 90.1% | [10] 91.2%

CC1=CC2OC3CC4OC(=O)C=CC=CC(C(C)O)OCC(O)C5(C)OC5C(=O)OCC2(CC1O)C4(C)C31CO1 (stereo not drawn)
active: [1] 98.6% | [2] 96.2% | [6] 96.5% | [3] 95.1% | [7] 94.8% | [8] 108% | [9] 96.5% | [10] 96.2% | [4] 82.1% | [5] 73.5%

C[C@@H]1O[C@@H](O[C@@H]2C=C3CCC4C(CC[C@]5(C)[C@@H](c6ccc(=O)oc6)CC[C@]45O)[C@@]3(C)CC2)[C@H](O)[C@H](O)[C@H]1O (stereo partly drawn)
active: [1] 97.5% | [2] 90.9% | [6] 84.9% | [3] 89.9% | [7] 97% | [8] 110% | [9] 98.9% | [10] 96.5% | [4] 74.1% | [5] 60.1%

O=C(c1ccccc1)C(CN1CCCC1)c1ccccc1 (stereo not drawn)
inactive: [1] 19.4% | [6] 10.9% | [4] 27%
active: [2] 33.5% | [3] 39.2% | [5] 68.3%

CC(=O)OC1CC(OC2C(O)CC(OC3C(O)CC(OC4CCC5(C)C(CCC6C5CC(O)C5(C)C(C7=CC(=O)OC7)CCC65O)C4)OC3C)OC2C)OC(C)C1OC1OC(CO)C(O)C(O)C1O (stereo not drawn)
inactive: [5] 28.8%
active: [1] 97.8% | [2] 88.9% | [6] 73.8% | [3] 86.5% | [7] 95% | [8] 109% | [9] 97.9% | [10] 89.4% | [4] 64.3%

CC1=CC2OC3CC4OC(=O)C=CC=CC(C(C)O)OCC(O)C(C)CC(=O)OCC2(CC1O)C4(C)C31CO1 (stereo not drawn)
active: [1] 98.7% | [2] 98.2% | [6] 97.4% | [3] 97.9% | [7] 96.3% | [8] 108% | [9] 96% | [10] 97.5% | [4] 79.8% | [5] 70.1%

COc1ccc(CC2NCC(O)C2OC(C)=O)cc1 (stereo not drawn)
active: [1] 98.6% | [2] 96.7% | [6] 96.2% | [3] 96.6% | [7] 96.6% | [8] 111% | [9] 98.3% | [10] 96.1% | [4] 84.6% | [5] 82.5%

CCCCN=C[C@]12CCC(O)CC1(O)CCC1[C@@H]2CC[C@]2(C)[C@H](C3C=CC(=O)O3)CCC12O (stereo partly drawn)
inactive: [6] 42% | [5] 20.9%
active: [1] 94% | [2] 75.5% | [3] 75% | [7] 97% | [8] 110% | [9] 98.5% | [10] 85.2% | [4] 69.6%
